According to the antibiotic and cytotoxicity screens of Wong et al. (2023):
About 3,300 (8.5%) of roughly 39,000 compounds were called active. For the sample, actives were picked, then their nearest neighbours and some compounds at random.

System: HepG2
Assay: cytotoxicity call (relative viability < 0.9)
Conditions: 10 µM

| Compound | cytotoxicity call |
| --- | --- |
| Cc1ccc(S(=O)(=O)Nc2ccc3c(c2)C(=O)N([C@@H](C)CO)C[C@@H](C)[C@H](CN(C)Cc2ccc(C(F)(F)F)cc2)O3)cc1 | inactive |
| C[C@H](CO)N1C[C@H](C)[C@@H](CN(C)Cc2ccc(Cl)c(Cl)c2)OCCCC[C@H](C)Oc2ccc(NS(=O)(=O)c3ccc(F)cc3)cc2C1=O | inactive |
| CN(C)c1ccc2nc3ccc(N(C)C)cc3[s+]c2c1.O.[Cl-] | active |
| O=C(CN1CCOCC1)NCC[C@H]1CC[C@@H](NS(=O)(=O)c2ccc(F)cc2)[C@H](CO)O1 | inactive |
| Cc1cccc(N2C[C@@H](CN)OC2=O)c1 | inactive |
| COc1cccc(S(=O)(=O)N(C)C[C@@H]2Oc3c(NC(=O)Nc4cccc5ccccc45)cccc3C(=O)N([C@@H](C)CO)C[C@H]2C)c1 | active |
| CC(=O)N1C(=O)N(C(C)=O)[C@@H](O)[C@H]1O | inactive |
| CNC[C@@H]1Oc2cc(C#CC(C)(C)O)ccc2S(=O)(=O)N([C@@H](C)CO)C[C@H]1C | inactive |
| C[C@H]1CN([C@@H](C)CO)C(=O)Cc2cc(NC(=O)c3ccncc3)ccc2O[C@H]1CN(C)Cc1ccncc1 | inactive |
| CNc1nc(SCC(N)=O)nc(N2CCOCC2)n1 | active |
| COc1ccc(CN(C)C[C@@H]2Oc3ccc(NC(=O)Nc4cccc5ccccc45)cc3C(=O)N([C@H](C)CO)C[C@@H]2C)cc1 | inactive |
| C[C@@H]1CN([C@H](C)CO)C(=O)Cc2cc(NC(=O)Cn3cnnn3)ccc2O[C@@H]1CN(C)Cc1ccc(C(=O)Nc2ccccc2N)cc1 | inactive |
| O=C1[N-]C(=O)C(c2ccccc2)(c2ccccc2)N1.[Na+] | inactive |
| Cc1ccc(S(=O)(=O)N(C)C[C@@H]2OCCCC[C@@H](C)Oc3ccc(NC(=O)Nc4ccccc4)cc3C(=O)N([C@@H](C)CO)C[C@H]2C)cc1 | active |
| COCCNC(=O)C[C@@H]1CC[C@H]2[C@@H](COC[C@@H](O)CN2S(=O)(=O)c2ccccc2C)O1 | inactive |
| CN1CCC(Nc2nc(Nc3ccc(Oc4ccccc4)cc3)c3c(O)ncc(Br)c3n2)CC1 | active |
| O=C(C[C@H]1C[C@H]2c3cc(NC(=O)C4CCOCC4)ccc3O[C@H]2[C@@H](CO)O1)NCc1ccc2c(c1)OCO2 | inactive |
| C[C@H](CO)N1C[C@H](C)[C@H](CN(C)S(=O)(=O)c2ccccc2)Oc2ccc(NS(=O)(=O)c3cn(C)cn3)cc2CC1=O | inactive |
| COCCN1CCCn2c(nc(CNS(C)(=O)=O)cc2=O)C1 | inactive |
| CC(C)CC#Cc1ccc2c(c1)O[C@H](CN(C)S(=O)(=O)c1cccc(F)c1)[C@H](C)CN([C@@H](C)CO)S2(=O)=O | active |

| Compound | cytotoxicity call |
| --- | --- |
| CC(C)NC(=O)Nc1cccc2c1O[C@@H](CN(C)S(=O)(=O)c1cn(C)cn1)[C@@H](C)CN([C@H](C)CO)C2=O | inactive |
| C[C@H](CO)N1C[C@H](C)[C@H](CN(C)C(=O)CCC(F)(F)F)OCc2ccccc2-c2c(n(C)c3ccccc23)C1=O | inactive |
| COC(=O)[C@@H](NC(=O)Cn1cc(C(=O)NO)nn1)c1ccccc1 | active |
| C[C@@H]1CN([C@@H](C)CO)C(=O)c2cccc(NS(=O)(=O)c3cn(C)cn3)c2O[C@@H]1CN(C)Cc1ccccc1 | inactive |
| C[C@H](CO)N1C[C@H](C)[C@H](CN(C)C(=O)Nc2cc(F)ccc2F)Oc2cc(/C=C/c3ccccc3)ccc2S1(=O)=O | inactive |
| C[C@@H]1CCCCO[C@H](CN(C)C(=O)Nc2ccc(C(F)(F)F)cc2)[C@H](C)CN([C@H](C)CO)C(=O)c2cc(NC(=O)Cc3ccccc3)ccc2O1 | inactive |
| COC(=O)[C@@H](Cc1ccc(-n2cc(C(=O)NO)nn2)cc1)N1CC2=CC(=O)[C@@H](C3CC3)[C@@H]2[C@H]1[C@H](O)Cc1ccccc1 | inactive |
| C[C@@H]1CN([C@@H](C)CO)C(=O)c2cc(NC(=O)CCCN(C)C)ccc2O[C@@H](C)CCCCO[C@@H]1CN(C)S(C)(=O)=O | inactive |
| CN(C)CCN1CCN(C)C2(CCN(S(=O)(=O)C3CC3)CC2)C1=O | inactive |
| C[C@H](O)C#Cc1ccc2c(c1)O[C@@H](CN(C)C(=O)CN(C)C)[C@H](C)CN([C@H](C)CO)S2(=O)=O | inactive |
| C=CCOC(=O)[C@@H]1[C@H]2C(=O)O[C@H](c3ccccc3)[C@H](c3ccccc3)N2[C@H](c2ccc(OCCOC(=O)[C@H]3C[C@H]4C(=O)NCC(=O)N4[C@H]3c3cccc(OCCO)c3)cc2)[C@@]12C(=O)Nc1ccc(I)cc12 | inactive |
| Cn1sc(=O)n(Cc2ccccc2)c1=O | inactive |
| C[C@H](CO)N1C[C@H](C)[C@@H](CN(C)C(=O)Nc2cccc(Cl)c2Cl)OCc2ccccc2-c2ccccc2C1=O | inactive |
| Cc1noc(C)c1NC(=O)N[C@@H]1C=C[C@H](CC(=O)NCCCN(C)C)O[C@@H]1CO | inactive |
| CC(C)CC#Cc1ccc2c(c1)O[C@H](CN(C)Cc1cncnc1)[C@@H](C)CN([C@H](C)CO)S2(=O)=O | inactive |
| C[C@H]1CN([C@@H](C)CO)C(=O)c2cccc(NC(=O)Nc3ccc(F)cc3)c2O[C@H]1CN(C)Cc1ccc(C(=O)Nc2ccccc2N)cc1 | active |
| O=C(C[C@H]1CC[C@H]2[C@@H](COC[C@H](O)CN2Cc2cc(F)ccc2F)O1)N[C@@H]1CCN(Cc2ccccc2)C1 | inactive |
| C[C@H](CO)N1C[C@H](C)[C@@H](CN(C)S(=O)(=O)c2ccc(Cl)cc2)OCCCC[C@H](C)Oc2ccc(NC(=O)NC3CCCCC3)cc2C1=O | active |
| CC(C)NC(=O)N(C)C[C@H]1Oc2ccc(NC(=O)c3ccncc3)cc2CC(=O)N([C@H](C)CO)C[C@@H]1C | inactive |
| C[C@@H](O)CN1CCN(S(=O)(=O)C2CC2)CC1 | inactive |
